Mtb FBA inh: inhibitors of M. tuberculosis fructose-bisphosphate aldolase; P9WQA3; purified M. tuberculosis FBA, fluorescence read-out; inhibition, % at 1 µM; hit rate 2.3% among 360,000; in the data active = inhibition above about 27%;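 note: 0% = vehicle and 100% = reference inhibitor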
Target sequence (P9WQA3 whole entry, looked up): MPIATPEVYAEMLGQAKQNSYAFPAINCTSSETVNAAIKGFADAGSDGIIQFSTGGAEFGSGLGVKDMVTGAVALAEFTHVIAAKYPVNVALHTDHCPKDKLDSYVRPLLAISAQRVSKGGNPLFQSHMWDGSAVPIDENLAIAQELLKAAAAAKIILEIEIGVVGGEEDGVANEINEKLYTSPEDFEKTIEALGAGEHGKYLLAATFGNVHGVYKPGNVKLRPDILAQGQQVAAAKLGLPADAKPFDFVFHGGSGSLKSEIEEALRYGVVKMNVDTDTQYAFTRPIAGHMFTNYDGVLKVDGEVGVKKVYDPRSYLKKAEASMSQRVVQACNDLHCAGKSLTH
Mtb UGM inh: inhibitors of M. tuberculosis UDP-galactopyranose mutase; P9WIQ1; purified UGM, fluorescence polarization probe displacement; inhibition, % at 10 µM; hit rate 0.06% among 320,000; in the data active = inhibition above about 10%, passing the limit was not always enough; inconclusive = no clear call, values can overlap the other calls
RecA splice inh: inhibitors of M. tuberculosis RecA intein splicing; P9WHJ3; cell-free RecA intein splicing, fluorescence; inhibition, % (concentration not given with the values); hit rate 0.75% among 290,000; in the data active = inhibition above about 30%; inconclusive = no clear call, values can overlap the other calls;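 note: 0% = vehicle wells and 100% = reference inhibitor control wells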
Mtb bLac sens: beta-lactam sensitization of Mtb H37Rv | M. tuberculosis H37Rv growth with meropenem, percent inhibition | inhibition, % at 25 µM | hit rate 0.27% among 330,000; call rule not given here;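 note: growth measured after seven days incubation then overnight dye step; 0% = bacteria only wells and 100% = bacteria with antibiotic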
GDH-TPI inh: GDH-TPI coupled enzyme inhibition counter-screen. GDH-TPI coupled enzyme counterscreen, NADH absorbance. inhibition, % at 4.8 µM. hit rate 1.2% among 360,000. AID 588335; in the data active = inhibition above about 30%;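 note: 0% = DMSO wells and 100% = wells lacking the enzyme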
Rv3671c protease: inhibitors of M. tuberculosis serine protease Rv3671c | inhibition, % at 5.96 µM | hit rate 0.048% among 320,000; in the data active = inhibition above about 38%;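 note: extracellular domain of Rv3671c used as enzyme; 0% = enzyme with DMSO and 100% = no enzyme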
Numbers without * were called inactive; i = inactive; ? = inconclusive; / = no result given; + = active, no number. Hits are enriched below; roughly 4% of the tested compounds scored in any of these assays.

SMILES	Mtb FBA inh	Mtb UGM inh	RecA splice inh	Mtb bLac sens	GDH-TPI inh	Rv3671c protease
N#CC(c1ccc(Cl)cc1)N1CCOCC1 (stereo not given)	0.9	4.3	/	-1.0	4.1	1.0
O=C(O/N=C\c1ccc(N2CCCCC2)c([N+](=O)[O-])c1)c1cccc(Cl)c1	0.2	0.7	-0.4	71.7	16.7	-4.0
CSc1ccc(/C=C(/NC(=O)c2ccccc2)C(=O)NCCN2CCOCC2)cc1	-0.8	1.0	-2.0	-15.7	23.9	-1.4
CCN1C(=O)/C(=C\N(C)C)c2ccccc21	-2.1	-0.4	3.1	-7.9	32.2*	4.2
O=C(COc1ccc2oc(-c3ccco3)cc(=O)c2c1)N1CCCCC1	157.1*	1.1	-0.4	-13.2	50.6*	5.3
CCC(C)c1ccc2oc(-c3ccc(NC(=O)c4ncn[nH]4)cc3)nc2c1 (stereo not given)	3.8	-1.5	-1.3	99.0	31.0*	-7.6
CCN(CC)c1ccc(/C=N/NC(=S)NC)c(O)c1	4.6	-1.3	-6.8	68.8	26.2	6.9
COc1ccc(CN2CCN(C(=O)c3ccccc3C(=O)c3ccccc3)CC2)cc1F	2.4	/	/	/	11.5	/
Cc1ccc(-n2c(C)nnc2SCC(=O)NC2CCCC2)cc1	2.2	3.7	0.5	-5.3	-11.8	-8.4
Nc1ccc(C(=O)Nc2ccc3nc(-c4ccncc4)[nH]c3c2)cc1	-1.2	-1.8	-1.2	-6.2	16.6	6.3
CSc1nc(-c2ccc(Cl)cc2)nc(N)c1C#N	0.3	-0.9	0.8	-5.7	-3.1	1.8
COc1cccc(NC(=S)/C(=C(\[O-])c2ccc(C)c([N+](=O)[O-])c2)[n+]2ccccc2)c1	-10.7	0.8	37.2*	2.6	9.9	-8.0
O=C1NC(=O)C(=Cc2ccccc2[N+](=O)[O-])C(=O)N1	-0.7	/	/	/	6.9	/
C=C(c1ccccc1)c1ccc(N(C)C)cc1	1.8	-1.2	-3.6	-0.9	10.0	-4.4
Cc1ccccc1-c1c(C)oc2cc(O)ccc2c1=O	+	-1.0	0.9	8.4	24.6	-6.5
Cc1cc(C)c2c(n1)nn1c(NCCN3CCOCC3)cc(C)nc21	+	-5.3	-51.0	6.7	10.1	-0.5
CC1CN(CC(=O)NCc2ccc(F)cc2)CC(C)O1 (stereo not given)	-1.4	-0.7	-1.9	-8.3	-5.2	5.7
COc1ccc2[nH]c3c(=O)n(CCc4ccccc4)cnc3c2c1	94.7*	0.2	-0.7	-3.0	14.2	7.3
O=S(=O)(c1ccc(F)cc1)c1nc(-c2ccc(F)cc2)oc1NCCN1CCOCC1	-1.2	/	-4.1	/	5.9	/
COc1ccc(C2=Nn3c(nnc3-c3ccccn3)SC2)cc1OC	-0.1	1.7	2.4	8.1	34.9*	10.8
O=C(N/N=C/C=C/c1ccco1)c1cccnc1	-3.7	-0.1	2.8	2.8	37.5*	-11.6
CC(C(=O)NC1CC(C)(C)NC(C)(C)C1)c1ccc([N+](=O)[O-])cc1 (stereo not given)	-1.4	2.4	-2.4	-1.4	3.9	-5.3
O=C(NC(CSC(=O)c1ccccc1)C(=O)O)OCc1ccccc1 (stereo not given)	-0.5	/	/	/	-6.9	/
C/C(=C\c1ccco1)C1C(C#N)=C(N)Oc2n[nH]c(-c3ccc(C)cc3)c21 (stereo not given)	-0.3	-1.3	21.0	-1.6	16.5	-10.4
COc1cc(/C=N/n2cnnc2-n2nc(C)cc2C)cc([N+](=O)[O-])c1O	-11.1	0.4	-4.6	6.2	38.0*	3.9
SMILES	Mtb FBA inh	Mtb UGM inh	RecA splice inh	Mtb bLac sens	GDH-TPI inh	Rv3671c protease
Cc1cccc(C(=O)N/N=C/c2ccc3c(c2)OCO3)n1	-3.2	0.3	-2.4	8.1	32.9*	4.8
CC(C)(C)c1ccc(C(=O)Cn2cnnc2C#N)cc1	1.2	-0.3	33.6*	19.4	4.2	-11.6
Cc1ccc(S(=O)(=O)c2c(N)n(NC(=O)C3CC3)c3nc4ccccc4nc23)cc1	181.0*	1.0	-45.1	2.3	22.9	2.1
O=C(O)c1ccc(N/N=C/C=C/c2ccccc2)cc1	2.1	1.9	-1.1	-1.0	33.0*	3.8
Cc1ccc(/C=N/Nc2ncnc3nc[nH]c23)cc1	-4.6	-4.4	-3.9	3.0	64.2*	4.8
O=C(CSCC(=O)Nc1cccc2ccccc12)Nc1cccc2ccccc12	6.2	0.2	4.8	-13.6	-7.8	-12.4
CNC(=S)N/N=C/c1c2ccccc2c(Cl)c2ccccc12	-1.1	-0.7	9.2	4.8	-4.7	-10.6
Cc1cccc(Sc2c(C=O)c3ccccc3n2C)c1	-5.0	0.9	30.4*	3.6	0.6	1.0
COc1cc2c(c(OC)c1OC)-c1ccc(SC)c(=O)cc1C(NC=O)CC2 (stereo not given)	-1.4	/	/	/	4.3	/
O=C(C=Cc1ccccc1)c1c[nH]c2ccccc2c1=O	-1.8	/	/	/	37.7*	/
Cc1ccn2c(C(=O)N/N=C\c3ccc4c(c3)OCO4)c(C)nc2c1	-0.7	2.8	-3.8	-0.4	46.5*	-6.4
Clc1ccc(-c2nc3ncccn3c2Cl)cc1	+	-0.1	-1.3	8.9	13.9	6.0
Cc1ccc(/C=c2\sc3nc(-c4ccco4)nn3c2=O)o1	-1.6	1.9	-0.3	-2.5	39.7*	3.9
Fc1cccc(/C=N/Nc2ncnc3nc[nH]c23)c1	-0.3	0.6	-5.7	5.5	42.2*	1.4
CCOC(=O)C1=CCN(S(=O)(=O)c2ccc(Cl)cc2)C1c1ccc(C)cc1 (stereo not given)	1.3	/	/	/	/	/
CC1CN(C(=S)NC2CCCC2)CC(C)O1 (stereo not given)	-0.4	-0.6	3.4	-3.0	-1.0	-7.1
CCOC(=O)CCc1c(C)c2ccc(OC3CCCCC3=O)c(C)c2oc1=O (stereo not given)	22.8	3.2	-1.8	40.9	8.1	-0.4
O=C(NCc1ccccc1)c1nnc(CS(=O)(=O)c2ccccc2)o1	1.5	0.2	-2.8	3.0	-6.6	-13.8
O=c1ccc2cc(O[C@@H]3O[C@@H](CO)[C@H](O)[C@@H](O)[C@@H]3O)c(O)cc2o1	+	-1.9	i	5.1	5.6	7.0
O=C(NC(c1ccc(Cl)cc1)c1cnccn1)C1CCN(CCCc2ccccc2)CC1 (stereo not given)	-0.7	/	/	/	9.7	/
O=C(NCc1cccs1)C(=O)NCC1OCCCN1S(=O)(=O)c1cc(F)ccc1F (stereo not given)	1.1	-1.3	-5.0	0.5	-9.1	0.8
COc1ccc(/C=N/NC(=O)c2ccc(O)cc2O)cc1CSc1ccccn1	-1.4	-0.9	3.9	-0.3	38.3*	-2.2
O=C(c1cc(=O)[nH]c2ccccc12)N1CCN(c2ccc([N+](=O)[O-])cc2)CC1	-6.7	1.7	-1.9	-6.5	35.1*	-0.9
Cn1c(=O)c(N=O)c(N)n(Cc2ccccc2)c1=S	-1.1	-1.5	11.5	0.4	31.7*	15.1
COCc1[nH]nc2c1C(c1ccc(F)cc1F)C(C#N)=C(N)O2 (stereo not given)	1.0	3.8	25.3	2.2	6.7	-3.1
Cc1ccc2ncc(NC(=O)c3ccc(F)cc3)c(=O)n2c1	-1.0	0.6	2.0	-3.6	33.0*	-0.4
COc1cccc(Oc2coc3c(CN4CCOCC4)c(O)ccc3c2=O)c1	115.4*	0.7	-8.6	-4.2	25.7	-4.5
